# Measurements: the supplement of paper PMC7724964
# T1: SHC1 149-317 PID (domain begin residue: 149, domain end residue: 317), P29353
# T1 chain: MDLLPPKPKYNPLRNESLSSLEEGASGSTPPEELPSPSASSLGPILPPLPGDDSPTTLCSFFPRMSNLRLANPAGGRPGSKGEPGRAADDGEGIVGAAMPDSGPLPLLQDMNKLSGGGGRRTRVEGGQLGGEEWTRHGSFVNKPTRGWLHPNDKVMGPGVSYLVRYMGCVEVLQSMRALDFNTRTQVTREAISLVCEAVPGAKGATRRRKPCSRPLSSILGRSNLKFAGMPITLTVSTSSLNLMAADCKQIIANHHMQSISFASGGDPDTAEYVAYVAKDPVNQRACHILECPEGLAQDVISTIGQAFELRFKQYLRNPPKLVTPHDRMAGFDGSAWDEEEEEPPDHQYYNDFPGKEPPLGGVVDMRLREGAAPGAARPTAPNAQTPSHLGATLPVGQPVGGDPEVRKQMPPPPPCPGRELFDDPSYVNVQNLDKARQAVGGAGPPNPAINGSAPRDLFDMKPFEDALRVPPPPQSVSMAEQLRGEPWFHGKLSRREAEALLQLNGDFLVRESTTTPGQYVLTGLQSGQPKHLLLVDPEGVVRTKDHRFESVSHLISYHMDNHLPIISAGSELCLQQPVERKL
# T2: SPSB2 26-221 SPRY (domain begin residue: 26, domain end residue: 221), Q99619
# T2 chain: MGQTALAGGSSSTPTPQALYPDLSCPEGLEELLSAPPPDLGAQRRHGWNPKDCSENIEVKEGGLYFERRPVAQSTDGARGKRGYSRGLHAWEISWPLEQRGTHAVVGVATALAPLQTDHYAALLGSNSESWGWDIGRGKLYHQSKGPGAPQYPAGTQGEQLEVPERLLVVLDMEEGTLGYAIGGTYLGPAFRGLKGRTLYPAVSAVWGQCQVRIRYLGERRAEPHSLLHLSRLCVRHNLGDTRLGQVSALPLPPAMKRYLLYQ
# T3: SPRED2 1-124 WH1 (domain begin residue: 1, domain end residue: 124), Q7Z698
# T3 chain: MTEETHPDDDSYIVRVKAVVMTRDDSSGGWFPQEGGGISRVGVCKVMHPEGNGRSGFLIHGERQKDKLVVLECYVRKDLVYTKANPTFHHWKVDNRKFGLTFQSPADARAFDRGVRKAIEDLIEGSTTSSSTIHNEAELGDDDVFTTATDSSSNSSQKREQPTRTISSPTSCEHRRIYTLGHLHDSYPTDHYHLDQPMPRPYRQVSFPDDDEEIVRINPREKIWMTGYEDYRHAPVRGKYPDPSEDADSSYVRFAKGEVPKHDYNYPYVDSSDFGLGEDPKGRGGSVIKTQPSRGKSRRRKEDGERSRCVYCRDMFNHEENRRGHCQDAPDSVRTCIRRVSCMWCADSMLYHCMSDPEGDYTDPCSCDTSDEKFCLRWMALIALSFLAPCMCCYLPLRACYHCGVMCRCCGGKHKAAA
# T4: SPRED3 1-117 WH1 (domain begin residue: 1, domain end residue: 117), Q2MJR0
# T4 chain: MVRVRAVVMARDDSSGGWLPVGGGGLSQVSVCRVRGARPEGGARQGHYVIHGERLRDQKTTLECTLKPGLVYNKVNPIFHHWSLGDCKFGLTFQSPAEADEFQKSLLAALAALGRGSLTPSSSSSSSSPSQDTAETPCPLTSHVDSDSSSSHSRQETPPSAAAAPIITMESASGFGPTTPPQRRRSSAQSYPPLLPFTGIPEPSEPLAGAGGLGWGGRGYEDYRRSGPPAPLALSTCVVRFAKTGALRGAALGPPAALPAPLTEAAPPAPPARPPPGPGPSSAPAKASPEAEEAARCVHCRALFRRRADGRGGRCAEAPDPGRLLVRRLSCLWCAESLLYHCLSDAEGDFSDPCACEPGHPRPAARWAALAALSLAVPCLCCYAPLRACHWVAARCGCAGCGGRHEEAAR
# T5: SND1 650-910 TUDOR+SNase (domain begin residue: 650, domain end residue: 910), Q7KZF4
# T5 chain: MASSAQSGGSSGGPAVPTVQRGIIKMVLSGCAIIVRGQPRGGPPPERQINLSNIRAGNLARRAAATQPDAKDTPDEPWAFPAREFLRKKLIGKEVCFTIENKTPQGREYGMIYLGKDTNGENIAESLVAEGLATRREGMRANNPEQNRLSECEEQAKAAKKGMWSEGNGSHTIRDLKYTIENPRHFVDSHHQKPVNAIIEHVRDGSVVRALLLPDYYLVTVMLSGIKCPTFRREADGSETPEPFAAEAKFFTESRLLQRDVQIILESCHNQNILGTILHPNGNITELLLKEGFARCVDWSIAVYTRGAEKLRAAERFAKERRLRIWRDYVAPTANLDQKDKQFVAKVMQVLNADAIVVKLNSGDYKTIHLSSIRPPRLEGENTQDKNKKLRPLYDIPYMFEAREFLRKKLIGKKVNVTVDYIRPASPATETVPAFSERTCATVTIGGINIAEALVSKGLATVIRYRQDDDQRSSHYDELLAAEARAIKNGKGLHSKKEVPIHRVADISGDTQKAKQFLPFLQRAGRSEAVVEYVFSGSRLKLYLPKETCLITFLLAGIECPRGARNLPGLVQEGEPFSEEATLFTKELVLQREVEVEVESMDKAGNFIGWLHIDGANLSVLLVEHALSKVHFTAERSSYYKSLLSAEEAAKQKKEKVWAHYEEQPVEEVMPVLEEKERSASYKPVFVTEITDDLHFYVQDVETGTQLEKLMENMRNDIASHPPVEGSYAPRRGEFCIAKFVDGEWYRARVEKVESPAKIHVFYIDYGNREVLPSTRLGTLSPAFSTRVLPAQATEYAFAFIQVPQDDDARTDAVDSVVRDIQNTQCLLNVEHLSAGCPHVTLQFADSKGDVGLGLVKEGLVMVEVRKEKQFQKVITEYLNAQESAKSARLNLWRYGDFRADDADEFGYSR
# B1: unnamed (peptide)
# chain: PKWEFFQDHTQDHHNQ
# B2: unnamed (peptide)
# chain: VVYTGVDHNGNMYPVR
# B3: unnamed (peptide)
# chain: GIVPWWHDSGDHWGPL
# B4: unnamed (peptide)
# chain: PVQWGDWSYPYDLSGQ
# B5: unnamed (peptide)
# chain: EPDYGTAWFQHMMQEW
# B6: unnamed (peptide)
# chain: PWDMIWDDPSWAPMLE
# B7: unnamed (peptide)
# chain: GDYMSMLFMQEWGPFN
# B8: unnamed (peptide)
# chain: AWFEGPFDTSHWQWEA
# B9: unnamed (peptide)
# chain: GPMIGWNQEYIFFSEH
# B10: unnamed (peptide)
# chain: VTPQEMWEEYIATLQI
# B11: unnamed (peptide)
# chain: GAGELEWYPIWWDVTH
# B12: unnamed (peptide)
# chain: HEMFLWDGETVMQVWW
# B13: unnamed (peptide)
# chain: MGQLQDMQNNNWVPIV
# B14: unnamed (peptide)
# chain: DPGWYWEPAMLEAEWA
# B15: unnamed (peptide)
# chain: GYKLWETETSWWFVPA
# B16: unnamed (peptide)
# chain: HPIFNDAGGLQGWFSY
# B17: unnamed (peptide)
# chain: YEEFLDLNSNLQGLKT
# B18: unnamed (peptide)
# chain: WREEPHFHRDENGNII
# B19: unnamed (peptide)
# chain: WMWDGLAVVHMVPESV
# B20: unnamed (peptide)
# chain: MEVFDMNGNYPVRSRT
# B21: unnamed (peptide)
# chain: TPWWETTSTVMTYIKM
# B22: unnamed (peptide)
# chain: SSMWWTDTGDMYLRPE
# B23: unnamed (peptide)
# chain: HVQWINHSFMMDMPQN
# B24: unnamed (peptide)
# chain: YYLDENQNWISEGFLW
# B25: unnamed (peptide)
# chain: RSDYARDANGNMVVEF
# B26: unnamed (peptide)
# chain: LDWDWVQWHFDDAMRW
# B27: unnamed (peptide)
# chain: MWMWDGMQVVHLFEQY
# B28: unnamed (peptide)
# chain: NLWPEVEPIMDNWQPS
# B29: unnamed (peptide)
# chain: TGENNNVMPPHLSEHV
# How the values were obtained:
# Experiment in all cases: phage ELISA signal ratio (GST-PRM binding over GST background); higher = stronger binding of peptide-phage to the PRM
# [1] = biological target: T1, SHC1 149-317 PID (domain begin residue: …
# In short: (§1)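 Five rounds of selection were carried out against human peptide recognition domains fused to the C-terminus of glutathione S-transferase (GST) and expressed in 96-well plates. The M13 phage library presented randomized hexadecapeptides, cysteine-free and glycine-flanked, on the gene-8 major coat protein. For each value, the phage ELISA signal on the GST-domain fusion was divided by the signal on GST alone.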
# [2] = biological target: T2, SPSB2 26-221 SPRY (domain begin …
# In short: as §1
# [3] = biological target: T3, SPRED2 1-124 WH1 (domain begin residue: …
# In short: as §1
# [4] = biological target: T4, SPRED3 1-117 WH1 (domain begin residue: …
# In short: as §1
# [5] = biological target: T5, SND1 650-910 TUDOR+SNase (domain begin …
# In short: as §1
binder,measurement,setting,value
B1,phage ELISA signal ratio,[1],6.37
B2,phage ELISA signal ratio,[2],9.45
B3,phage ELISA signal ratio,[3],19.4
B4,phage ELISA signal ratio,[3],12.6
B5,phage ELISA signal ratio,[4],31
B6,phage ELISA signal ratio,[5],7.49
B7,phage ELISA signal ratio,[5],5.51
B8,phage ELISA signal ratio,[3],7.72
B9,phage ELISA signal ratio,[1],16.2
B10,phage ELISA signal ratio,[4],23.4
B11,phage ELISA signal ratio,[3],17.3
B12,phage ELISA signal ratio,[4],20.8
B13,phage ELISA signal ratio,[2],33.8
B14,phage ELISA signal ratio,[4],28.4
B15,phage ELISA signal ratio,[3],14
B16,phage ELISA signal ratio,[3],11.1
B17,phage ELISA signal ratio,[2],12.3
B18,phage ELISA signal ratio,[2],28.9
B19,phage ELISA signal ratio,[4],8.68
B20,phage ELISA signal ratio,[2],25
B21,phage ELISA signal ratio,[4],19.4
B22,phage ELISA signal ratio,[3],4.88
B23,phage ELISA signal ratio,[1],15.5
B24,phage ELISA signal ratio,[2],12.1
B25,phage ELISA signal ratio,[2],21.3
B26,phage ELISA signal ratio,[4],7.1
B27,phage ELISA signal ratio,[4],20.5
B28,phage ELISA signal ratio,[3],6.67
B29,phage ELISA signal ratio,[2],11.7
